# From PubChem
# L3MBTL1 inh – inhibitors of human L3MBTL1; Q9Y468; AlphaScreen L3MBTL1–H3K9me1 peptide binding; Potency, µM (series often up to 57.1 µM), without a hit: at the highest dose activity, negative = inhibition, usual class: inhibitors; actives 0.66% (n = 230,000); further: on the % scale 0 is the no-effect control and ±100 the full control effect; nearly all actives have a fitted effect of over 60% in size
# Target sequence (Q9Y468 whole entry, looked up): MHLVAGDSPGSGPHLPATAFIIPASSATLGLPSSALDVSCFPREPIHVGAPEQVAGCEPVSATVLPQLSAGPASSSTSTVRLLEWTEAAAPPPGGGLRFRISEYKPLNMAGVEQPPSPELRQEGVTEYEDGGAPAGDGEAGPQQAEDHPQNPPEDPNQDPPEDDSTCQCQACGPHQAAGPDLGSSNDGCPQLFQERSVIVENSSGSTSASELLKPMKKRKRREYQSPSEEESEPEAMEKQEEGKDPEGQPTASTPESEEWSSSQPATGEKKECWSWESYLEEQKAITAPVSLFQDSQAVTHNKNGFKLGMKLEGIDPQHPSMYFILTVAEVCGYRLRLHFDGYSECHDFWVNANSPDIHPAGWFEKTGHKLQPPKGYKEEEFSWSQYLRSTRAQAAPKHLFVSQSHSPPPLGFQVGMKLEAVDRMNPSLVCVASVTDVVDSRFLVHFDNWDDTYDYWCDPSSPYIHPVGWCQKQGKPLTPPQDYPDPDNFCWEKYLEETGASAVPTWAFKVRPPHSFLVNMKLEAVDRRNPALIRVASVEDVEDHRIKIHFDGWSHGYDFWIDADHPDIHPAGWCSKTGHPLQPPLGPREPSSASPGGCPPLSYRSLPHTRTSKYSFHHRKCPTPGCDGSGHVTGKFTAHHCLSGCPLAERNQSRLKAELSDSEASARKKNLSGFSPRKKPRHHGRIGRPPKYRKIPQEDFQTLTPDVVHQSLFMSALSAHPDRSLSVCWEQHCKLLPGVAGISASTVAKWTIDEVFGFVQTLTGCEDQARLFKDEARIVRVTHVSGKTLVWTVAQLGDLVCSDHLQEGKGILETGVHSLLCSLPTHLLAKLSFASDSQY
#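 First, the protein-peptide complex forms for 30 min at room temperature (L3MBTL1 50 nM, biotinylated H3K9me1 peptide 75 nM). Next, compounds are pin-transferred and incubated 30 min. Finally, AlphaScreen beads are added and read after 30 min.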
# JMJD2A Tudor inh – inhibitors of human JMJD2A Tudor domain. O75164. AlphaScreen JMJD2A-Tudor / H3K4me3 peptide binding. Potency, µM (highest dose often 114 µM), for inactives: at the top dose activity change, negative = inhibition, actives largely listed as inhibitors. actives 4.4% (n = 390,000). AID 504339; further: on the % scale 0 is the no-effect control and ±100 the full control effect; nearly all actives have a fitted effect of over 50% in size
# G9a block – inhibitors of human histone lysine methyltransferase G9a | Q96KQ7 | G9a H3K9 monomethylation, AlphaScreen, 2 h | Potency, µM (top dose mostly 102 µM), for the others: at the highest dose activity, negative = inhibition, most hits filed as inhibitors | actives 8.8% (n = 350,000) | AID 504332; further: on the % scale 0 is the no-effect control and ±100 the full control effect; nearly all actives have a fitted effect of over 75% in size
#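 Methyltransferase reactions run at room temperature for 2 h (20 nM enzyme, 500 nM biotin-H3K9 peptide, 20 uM SAM) after a 15 min compound preincubation; product detected by AlphaScreen beads and anti-H3K9me1 antibody.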
# BAZ2B block – BAZ2B (human) inhibition; Potency, µM (titrated, usually from 114 µM), for inactives: at the top dose activity change, negative = inhibition, actives largely listed as inhibitors; AlphaScreen BAZ2B-H3K14Ac peptide displacement; Q9UIF8; actives 4.4% (n = 360,000); AID 504333; further: on the % scale 0 is the no-effect control and ±100 the full control effect; nearly all actives have a fitted effect of over 60% in size
#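 BAZ2B (50 nM) with biotin-H3(5-23)K14Ac peptide (50 nM) in PBS pH 7.4, 0.01% Tween-20, preformed 30 min, then compound 30 min at room temperature; top concentration 110uM. AlphaScreen streptavidin donor/nickel chelate acceptor beads (10 ug/mL final), 20 min dark, signal read.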
# Sfp PPTase inh – blocks B. subtilis Sfp PPTase activity | Biochemical Sfp PPTase activity, qHTS | Potency, µM, inactives show largest response in the series, negative = inhibition, hits mostly inhibitors | actives 3.5% (n = 310,000);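 further: the enzyme is Sfp with the accession as filed and its product quenches rhodamine fluorescence; 0% = enzyme reaction without inhibitor and -100% = no enzyme wells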
#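 Buffer: 50 mM Hepes-Na pH 7.6, 10 mM MgCl2, 0.01% Nonidet P-40, 0.01% BSA. Enzyme 15 nM, pre-exposed to compound 15 min; substrates then added and fluorescence change tracked over 30 min.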
# HP1b chromo inh – blocks HP1-beta chromodomain binding to methylated histone tails; AlphaScreen HP1-beta / biotin-H3K9me3 peptide binding; Potency, µM (series often up to 114 µM), for the others: at the top dose activity change, negative = inhibition, usual class: inhibitors; actives 0.56% (n = 390,000); AID 540317; further: nearly all actives have a fitted effect of over 70% in size
#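 HP1-beta protein (50 nM final) preincubated 30 min at room temperature with biotinylated H3(1-18)K9me3 peptide (50 nM) in PBS pH 7.4, 0.01% Tween-20, then compound added for 30 min. AlphaScreen streptavidin donor/nickel chelate acceptor beads (10 ug/mL final), 30 min dark, luminescence read.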
# * hit, by the source's call; ? = inconclusive; . = not tested or not shown; ! = not confirmed by another sample; [ ] = another dose, or the depositor's remark. Sampled rows, rich in hits. Any-hit rate of the full collection: about 12%. The call rests on the fitted dose curve; in most records, active means well fitted curve in the direction sought with a large enough effect; inconclusive means small, poorly fitted or top-dose-only effect, or another doubt; inactive means no such curve, though single readings can be large; an effect the other way counts as inactive or inconclusive. Potency means the concentration at half of the fitted maximal effect.
SMILES,L3MBTL1 inh,JMJD2A Tudor inh,G9a block,BAZ2B block,Sfp PPTase inh,HP1b chromo inh
Nc1sc2c(c1C(=O)NC1CCS(=O)(=O)C1)CCC2 (configuration not stated),-5%,7%[11.4 µM],7.1µM*,-36%,18µM*,7%
Cc1cc(Cl)c(OCCCNCc2ccccc2)c(Br)c1,3%,?,11µM*,?,?,-20%
CCc1ccccc1N(C)S(=O)(=O)c1ccc2[nH]cc(C(=O)NCCOC)c(=O)c2c1,.,-3%,-21%[59 µM],2%,.,37%
CCOC(=O)c1c(CSc2ccc(C)cc2)n(C)c2cc(Br)c(O)c(CN(C)C)c12,?,32µM*,8.9µM*,45µM*,56µM*,?
CN(C)CCCN(C(=O)c1ccc2c(c1)OCCO2)c1nc2cc3c(cc2s1)OCO3,.,-23%,.,-15%,10%,16%
S=c1nc[nH]c2nc[nH]c12,9%,4µM*,?,35µM*,40µM*!,-7%
O=c1[nH]c(CSc2ccccn2)nc2ccccc12,.,-8%,29%,7%,13%,40%
Cc1noc(C)c1C(=O)N1CCC2(CCCN(C(=O)Nc3cccc(C#N)c3)C2)CC1,.,.,3%[12.7 µM],.,8%,.
Cc1ccc(C)c(NC(=S)/C(=C(\[O-])c2ccc(OC(F)F)cc2)[n+]2ccccc2)c1,-15%,-8%,40µM*,?,?,15%
COc1ccccc1C(=O)NC(CCSC)C(=O)Nc1ccc(C)c(S(=O)(=O)N2CCOCC2)c1 (configuration not stated),-7%,-33%,.,.,.,11%
COC(=O)C1CCN(C(=O)/C=C/c2ccc3c(c2)OCO3)CC1,-5%[2.29 µM],?,22%[0.501 µM],11%,-1%,-23%
COc1ccc([C@]23Cc4ccccc4C(O2)C2=C(O3)C(=O)c3ccccc3C2=O)cc1,.,.,?,?,6%,.
CCN(C(=O)CSc1nc2ccccc2[nH]1)C1CCS(=O)(=O)C1 (configuration not stated),7%,1%,.,.,.,30%
O=C(c1ccncc1)N1CCC2(CC1)CCN(c1ccccn1)CC2,.,.,0%[12.7 µM],.,8%,.
CC1=NN(c2ccccc2)C(=O)/C1=C\c1ccc(Oc2ccc([N+](=O)[O-])cc2[N+](=O)[O-])cc1,?,40µM*,45µM*,40µM*,-6%,?
COc1ccccc1C(=O)Nc1ccc(S(=O)(=O)Nc2ncccn2)cc1,.,-8%,3%[59 µM],0%,.,35%
O=C(Oc1ccc(C(=S)N2CCOCC2)cc1Cl)c1ccccc1F,-9%[2.29 µM],-35%,-9%[0.501 µM],-31%,56µM*,-14%
CN(C)CCNC(=O)c1ccc(Sc2ccc(Br)cc2)c([N+](=O)[O-])c1,.,?,35µM*,-22%,-6%,-14%
O=C(Nc1cccs1)OCCN1CCN(Cc2ccccc2)CCC1=O,1%,-13%,45µM*,1%,-8%,35%
CCCCn1c(CCC)nc([N+](=O)[O-])c1Sc1ccc(Cl)cn1,-3%,-22%,14µM*,-20%,-5%,4%
C=CCn1c(-c2cccc(Cl)c2)n[nH]c1=S,-3%,10µM*,2.8µM*,5%,9%,6%
S=c1[nH]ncn1NCc1cccc(Br)c1,.,16µM*,.,.,.,18%
CC(=O)Nc1ccc2nc(NC(=O)c3cccs3)sc2c1,.,-10%,45µM*,-26%,-6%,35%
CC(=O)N1CCC2(CC1)CN(c1ccccc1)C2,.,.,1%[12.7 µM],.,6%,.
